The full list was thinned out, with hits kept by preference.
ERK EGF block: blocks ERK signaling stimulated by EGF; HEK293-V1b, EGF-stimulated phospho-ERK AlphaScreen; Potency, µM (titrated, usually from 11.5 µM), most hits filed as inhibitors; 0.41% of 130,000 active; active means well fitted inhibition curve with a large enough effect; further: nearly all actives have a fitted effect of over 55% in size
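In this qHTS, HEK293 cells with stable type-1 vasopressin (V1b) receptor were exposed to compound at 37C for 30 min, stimulated 5 min with EGF at 25 nM, lysed, and probed for phospho-ERK by AlphaScreen.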
Hits are given with their value; – = inactive.

SMILES	ERK EGF block
CC(=O)NCCNc1ncnc2ccc(-c3ccc(C(=O)N(C)C)cc3)cc12	–
O=[N+]([O-])c1cccc(-c2ccc(C(=S)N3CCN(c4ccccc4)CC3)o2)c1	25µM
COc1ncc2nc(C)c(=O)n(C)c2n1	–
CC(=O)OCC(=O)[C@@]1(O)CCC2C3CCC4=CC(=O)C=CC4(C)C3C(O)C[C@]21C (some centres not stated)	–
C=CC[n+]1ccc2ccccc2c1C	–
Cc1cc(O)c(C(C)C)cc1NC(=O)c1ccccc1Cl	–
CN=C1N[C@H](c2ccccc2)N(c2ccccc2)S1	–
Nc1nnc(SCc2nc3scc(-c4ccccc4)c3c(=O)[nH]2)s1	–
Cc1ccc(S(=O)(=O)/C=C\C#N)cc1	–
CCc1ccc(N=c2c([N+](=O)[O-])nn(-c3ccc4c(c3)OCCO4)n2O)cc1	28µM
Cc1nn(C)cc1CN1CCCC(C(=O)c2ccc(-c3ccccc3)cc2)C1 (configuration not stated)	–
COC(=O)[C@@H]1C[C@@H]2CC[C@@H](O)C[C@@H]2N1CC1CCCCC1	–
COc1cccc(CS(=O)(=O)c2nnnn2-c2ccc(F)cc2Br)c1	–
CCN(CC)S(=O)(=O)c1ccc(Cl)c(NC(=O)COC(=O)c2cccn2C)c1	–
COc1cccc([C@@H]2Oc3ccc(Br)cc3C(=O)[C@H]2OC(=O)NCCOc2ccccc2)c1	–
CCN(CC)S(=O)(=O)c1ccc(Cl)c(NC(=O)COC(=O)c2ccc(O)cc2)c1	28µM
Cc1ccc(Sc2ccc(CN3CCCCC3)cc2[N+](=O)[O-])cc1	10µM
CCC(C)(C)C(=O)O[C@@H]1C[C@@H](C)C=C2C=C[C@H](C)[C@H](CC[C@@H]3C[C@@H](O)CC(=O)O3)[C@H]21	–
CSc1nc(N)c2ncn([C@@H]3O[C@H](COP(=O)(O)OP(=O)(O)O)[C@H](O)[C@H]3O)c2n1	–
Cc1noc(C)c1-c1ccc2ncnc(N(C)Cc3ccco3)c2c1	–
COc1ccc(C(=O)N2CCC[C@@]3(CCN(c4cccc(-c5ccccc5)c4)C3)C2)cc1	–
O=C1C=CC(=O)C2=C1C1c3ccccc3C2c2ccccc21	–
COc1ccc2nc3cc(Cl)ccc3c(Nc3cc(C(C)C)c(O)cc3C)c2c1	18µM
C=C(CO)C1Cc2c(ccc3c2OC2COc4cc(OC)c(OC)cc4C2C3=O)O1 (configuration not stated)	–
CSc1ccccc1NC(=O)Nc1ccccc1Cl	–
SMILES	ERK EGF block
CCOC(=O)c1csc(NC(=O)c2ccc(N3C(=O)CCC3=O)cc2)n1	–
CN1C(=O)CC[C@@H]1c1cccnc1	–
CC(=O)OC1CC[C@]2(C)C(CC(OC(C)=O)[C@@]3(C)C4=CC(=O)OC(c5ccoc5)[C@]4(C)CCC23)C1(C)C (some centres not stated)	–
COC(=O)N1CCC2(CC1)CN(c1ccc(-c3ccccc3)cc1)C2	–
COc1ccc(C(O)C2=CCCC2=O)cc1 (configuration not stated)	–
N#Cc1cccc(NC(=O)CSc2nnc(-c3n[nH]c4ccccc34)o2)c1	32µM
c1ccc(-c2ccc(N3CC4(CCNCC4)C3)cc2)cc1	20µM
CC1=NN(c2ccccc2)C(=O)C1N=Nc1ccccc1 (configuration not stated)	11µM
CCCCCn1c(=O)c(-c2nc3ccccc3[nH]2)c(O)c2ccccc21	–
CCCCCCCCCCCCCCCC(=O)NC(C)C	–
CCn1c(SCc2nc3scc(-c4ccccc4)c3c(=O)[nH]2)nnc1-c1cccs1	25µM
CCCCCC(=O)/C=C/[C@@H]1[C@@H](C/C=C\CCCC(=O)O)[C@@H](O)C[C@H]1O	–
COCOc1ccc(OC)cc1C(=O)/C=C/c1ccc(OC)c(Br)c1	–
COC(=O)[C@@]1(Cc2ccc(F)cc2)[C@@H]2C(=CC(=O)[C@H]2CC(=O)C(=O)N(C)C)CN1C(=O)c1ccccc1	–
Cc1cc(O)c(C)c2c1CC[C@H]1[C@H](C)C(=O)O[C@H]21	–
CC1=NN(C(N)=S)C(=O)C1N=Nc1ccccc1 (configuration not stated)	–
Cc1nnc(SCc2nc3scc(-c4ccccc4)c3c(=O)[nH]2)s1	–
O=C(O)c1cccc(Nc2ncnc3ccc(Br)cc23)c1	–
Cn1cccc1C(=O)N1CCC[C@@]2(CCN(Cc3ccccc3)C2)C1	–
Cc1ccc(CNC(=O)[C@H]2C[C@@H]2[C@H](NP(=O)(c2ccccc2)c2ccccc2)c2ccccc2)c(F)c1F	–
Cc1cccc(CNc2ncncc2-c2cccc(NS(C)(=O)=O)c2)c1	–
CCCCC/C=C\C[C@@H](O)/C=C/C=C/C=C/[C@@H](O)CCCC(=O)O	–
O=C(c1ccc(Cl)cc1)C1CCCN(Cc2cccn2-c2cccnc2)C1 (configuration not stated)	–
O=C(c1ccc(Cl)cc1)C1CCCN(Cc2cnn(-c3ccccc3)c2)C1 (configuration not stated)	28µM
CCCN(CCC)C[C@@H]1CCCCN1CCNC(=O)N1c2ccccc2C(=O)Nc2cccnc21	–
SMILES	ERK EGF block
CC(=O)N1CCC2(CCCN(Cc3cc(C(F)(F)F)cc(C(F)(F)F)c3)C2)CC1	–
O=C(Nc1cccc(Cl)c1N1CCCCC1)c1ccc(N2CCOCC2)c([N+](=O)[O-])c1	–
CC(C)[C@@H](CC(=O)N[C@@H]1CCNC[C@H]1C(=O)N[C@H](CC(=O)N[C@@H](CCC(=O)O)CC(=O)O)Cc1c[nH]c2ccccc12)NC(=O)C[C@H](Cc1ccccc1)NC(=O)[C@@H]1CNCC[C@H]1N	–
COc1cccc2sc(Nc3nc4ccc(NC(C)=O)cc4s3)nc12	–
O=C(c1cc(C(F)(F)F)cc(C(F)(F)F)c1)N1CCC2(CC1)CCN(c1ccccn1)CC2	–
c1ccc(Nc2ncnc3ccc(-c4ccc5c(c4)OCO5)cc23)cc1	2.8µM
CCOC(=O)c1sc(Nc2nc3c(OC)cccc3s2)cc1C	25µM
Cc1ccc(N=c2c([N+](=O)[O-])nn(-c3ccc4c(c3)OCCO4)n2O)c(Cl)c1	–
CCN(CC)S(=O)(=O)c1ccc(Cl)c(NC(=O)COC(=O)c2c(C)noc2C)c1	–
O=[N+]([O-])c1cccc(-c2ccc(C(=S)N3CCOCC3)o2)c1	–
C#C[C@]1(O)CC[C@@H]2[C@H]3CCC4=Cc5oncc5C[C@]4(C)[C@@H]3CC[C@@]21C	–
Cc1ccc(CN=c2c([N+](=O)[O-])nn(-c3ccc4c(c3)OCCO4)n2O)cc1	–
O=C(N[C@H]1CCCc2ccccc21)O[C@@H]1C(=O)c2cc(Br)ccc2O[C@H]1c1ccc2c(c1)OCO2	–
COC(=O)[C@@H]1C[C@H]1[C@@H](NC(=O)Oc1ccc(F)cc1)c1ccccc1	–
C#Cc1cccc(NC(=O)CSc2nnc(-c3ccc(C(F)(F)F)cn3)o2)c1	–
Cc1cccc(NC(=O)CSc2nnc(-c3n[nH]c4ccccc34)o2)c1	–
COc1ccccc1-c1csc(NC(=O)c2ccc(N3C(=O)CCC3=O)cc2)n1	28µM
CC(C)(C)c1ccc(S(=O)(=O)/C=C\C#N)cc1	–
COc1ccc(NC(=O)Cn2ncc(Cl)c(Cl)c2=O)cc1S(=O)(=O)N1CCOCC1	–
COC(=O)C1(C(=O)OC)CC2=CCC3C(=O)N(c4ccccc4)C(=O)C3C2Cc2ccccc2[C@@H]1C[N+](=O)[O-] (some centres not stated)	–
CCN(CC)S(=O)(=O)c1cc(NC(=O)Cn2ncc(Cl)c(Cl)c2=O)ccc1C	20µM
CCC(=O)Nc1ccc(N/C(N)=N/c2nc(C)cc(C)n2)cc1	–
CCOC(=O)c1ccc(NC(=O)Cn2ncc(Cl)c(Cl)c2=O)cc1	–
